Test results published in PubChem BioAssay.
A number with no mark means an inactive call. The list shows a part of the results. Activity calls are given as the source filed them.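 The calls were made as follows, unless noted: active = inhibition above the hit cutoff set in the earlier primary screen (cut at about 27% in these data); inactive = the rest.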

Tests used:
[1] = biological target: Protein phosphatase methylesterase 1 (Homo sapiens) (UniProt Q9Y570); test: PME-1 inhibitor activity retest, confirmation, biochemical, fluorescence polarization, FP-Rh probe, triplicate (AID 2171); conditions: recombinant PME-1, FP-Rh probe fluorescence polarization; at 5.9 µM; hits give high values;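 also: 0% = enzyme with DMSO and 100% = wells lacking PME-1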
Chain of Protein phosphatase methylesterase 1 (Homo sapiens) (Q9Y570 whole entry, looked up): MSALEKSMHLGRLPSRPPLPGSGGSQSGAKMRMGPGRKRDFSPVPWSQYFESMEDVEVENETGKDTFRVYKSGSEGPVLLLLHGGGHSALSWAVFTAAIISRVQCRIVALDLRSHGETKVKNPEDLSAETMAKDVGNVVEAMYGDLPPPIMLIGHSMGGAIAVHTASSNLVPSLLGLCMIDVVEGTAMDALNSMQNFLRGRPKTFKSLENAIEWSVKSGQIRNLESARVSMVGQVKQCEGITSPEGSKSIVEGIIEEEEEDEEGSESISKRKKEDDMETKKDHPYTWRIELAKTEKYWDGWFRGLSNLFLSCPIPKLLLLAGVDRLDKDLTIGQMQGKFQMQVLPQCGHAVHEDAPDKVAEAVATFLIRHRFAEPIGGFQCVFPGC

[2] = biological target: Oxytocin receptor (Homo sapiens) (UniProt P30559); test: human OXTR agonists, confirmation, fluorescence, CHO-OTR cells, triplicate (AID 434963;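 active = mean activation above about 20% derived from the earlier single-dose screen, limit read from the data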;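 also: peak over minimum fluorescence ratio per well during a 100 second FLIPR read; 0% = DMSO alone and 100% = oxytocin high control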); conditions: Fluo-8 calcium fluorescence, agonist, at 3 µM, hits give high values
Chain of Oxytocin receptor (Homo sapiens) (P30559 whole entry, looked up): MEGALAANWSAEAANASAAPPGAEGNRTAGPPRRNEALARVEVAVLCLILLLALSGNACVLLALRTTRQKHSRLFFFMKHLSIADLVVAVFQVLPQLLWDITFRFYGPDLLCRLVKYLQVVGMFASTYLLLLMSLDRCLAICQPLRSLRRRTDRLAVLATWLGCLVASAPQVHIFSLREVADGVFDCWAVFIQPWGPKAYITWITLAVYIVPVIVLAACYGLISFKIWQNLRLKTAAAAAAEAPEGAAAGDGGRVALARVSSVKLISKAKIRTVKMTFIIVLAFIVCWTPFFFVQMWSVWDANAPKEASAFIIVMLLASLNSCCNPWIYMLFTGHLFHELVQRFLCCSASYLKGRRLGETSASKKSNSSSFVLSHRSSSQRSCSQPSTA

[3] = biological target: Vasopressin V1a receptor (Homo sapiens) (UniProt P37288); test: V1a receptor agonists, calcium signal, counter-screen for OXTR agonist project, triplicate, fluorescence, CHO-V1R cells (AID 434991;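 active = mean activation over triplicate exceeds the hit threshold set in the earlier primary screen, cut at about 20% in these data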;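 also: peak over basal fluorescence ratio within a 100 second read; 0% = DMSO alone and 100% = 3 nM vasopressin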); conditions: Fluo-8 calcium fluorescence, at 3 µM, hits give high values
Chain of Vasopressin V1a receptor (Homo sapiens) (P37288 whole entry, looked up): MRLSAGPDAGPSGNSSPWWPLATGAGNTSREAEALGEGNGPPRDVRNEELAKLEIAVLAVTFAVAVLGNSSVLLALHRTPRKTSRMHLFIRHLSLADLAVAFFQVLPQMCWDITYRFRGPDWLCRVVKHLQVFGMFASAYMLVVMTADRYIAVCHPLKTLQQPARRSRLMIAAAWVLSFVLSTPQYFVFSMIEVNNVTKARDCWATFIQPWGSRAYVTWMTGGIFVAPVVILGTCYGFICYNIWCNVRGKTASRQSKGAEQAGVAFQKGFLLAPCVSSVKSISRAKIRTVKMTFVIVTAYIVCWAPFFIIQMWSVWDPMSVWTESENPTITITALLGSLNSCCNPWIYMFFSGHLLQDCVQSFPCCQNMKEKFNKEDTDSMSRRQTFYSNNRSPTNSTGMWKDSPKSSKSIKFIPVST

[4] = biological target: Insulin-degrading enzyme (Homo sapiens) (UniProt P14735); test: human IDE inhibitors in live cells, confirmation, fluorescence polarization, HEK cells, FAbetaB substrate (AID 435028;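 active = mean inhibition across triplicate wells above the cutoff set by the earlier primary insulin-degrading enzyme screen, cut at about 16% in these data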;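 also: 0% = DMSO wells and 100% = 60 µM reference IDE inhibitor Ii1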); conditions: FAbetaB cleavage, at 5.59 µM, hits give high values
Chain of Insulin-degrading enzyme (Homo sapiens) (P14735 whole entry, looked up): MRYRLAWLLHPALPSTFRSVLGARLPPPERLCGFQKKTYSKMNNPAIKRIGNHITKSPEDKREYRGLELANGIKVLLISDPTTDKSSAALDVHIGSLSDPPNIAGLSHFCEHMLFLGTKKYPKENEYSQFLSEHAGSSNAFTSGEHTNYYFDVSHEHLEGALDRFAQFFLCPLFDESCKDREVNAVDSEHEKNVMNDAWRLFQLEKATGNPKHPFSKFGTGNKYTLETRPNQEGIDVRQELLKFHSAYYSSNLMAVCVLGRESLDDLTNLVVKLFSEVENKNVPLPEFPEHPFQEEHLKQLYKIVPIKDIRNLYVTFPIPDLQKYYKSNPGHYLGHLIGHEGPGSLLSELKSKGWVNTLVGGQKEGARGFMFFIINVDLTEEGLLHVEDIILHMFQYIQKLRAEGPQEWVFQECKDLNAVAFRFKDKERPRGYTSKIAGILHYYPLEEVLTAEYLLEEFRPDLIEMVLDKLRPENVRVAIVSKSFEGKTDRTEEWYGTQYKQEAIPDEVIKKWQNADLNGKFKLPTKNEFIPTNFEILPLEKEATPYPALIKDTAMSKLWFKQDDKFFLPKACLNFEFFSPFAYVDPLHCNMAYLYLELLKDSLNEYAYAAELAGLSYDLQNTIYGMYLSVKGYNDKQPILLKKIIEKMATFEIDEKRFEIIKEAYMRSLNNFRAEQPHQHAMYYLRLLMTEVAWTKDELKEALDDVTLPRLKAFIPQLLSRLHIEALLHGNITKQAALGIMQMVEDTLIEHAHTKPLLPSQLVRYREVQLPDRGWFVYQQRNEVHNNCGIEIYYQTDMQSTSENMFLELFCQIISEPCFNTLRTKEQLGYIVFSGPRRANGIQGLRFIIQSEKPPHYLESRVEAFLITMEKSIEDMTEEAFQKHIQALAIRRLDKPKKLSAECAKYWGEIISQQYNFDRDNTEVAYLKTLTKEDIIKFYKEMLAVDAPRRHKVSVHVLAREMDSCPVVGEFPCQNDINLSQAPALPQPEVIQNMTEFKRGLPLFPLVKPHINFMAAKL

[5] = cytotoxicity in HEK cells, cytotoxicity control for IDE inhibitor project, cell-based, luminescence (AID 449730; in the data active = inhibition above about 22%;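 also: 0% = vehicle wells and 100% = reference cytotoxic drug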); conditions: HEK293 cytotoxicity, ATP luminescence; at 5.59 µM; hits give high values
[6] = biological target: Serine protease HTRA1 (Homo sapiens) (UniProt Q92743); test: HTRA1 protease inhibitors, retest, confirmation, biochemical, fluorescence polarization (AID 540248;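 active = mean inhibition over three repeats above a set limit taken from the earlier primary screen, cut at about 37% in these data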;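 also: 0% = HTRA1 with DMSO and 100% = wells lacking HTRA1; inhibitors block probe binding so polarization drops and inhibition rises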); conditions: recombinant HTRA1, FP-rhodamine activity-based probe, at 5.96 µM, hits give high values
[7] = biological target: Oxysterols receptor LXR-beta (Homo sapiens) (UniProt P55055); test: LXR agonists, Gal4 luciferase reporter, confirmation, counter-screen for hcDAF-12 agonist project, cell-based, luminescence, HEK293, H. contortus campaign (AID 743027;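 active = mean percent activation of the reporter above a cutoff set as the average over tested compounds plus their standard deviation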); conditions: HEK293 Gal4-LXR tk-luc reporter, 24 h, at 6.8 µM, hits give high values, normalized: DMSO 0%, positive control 100%
Chain of Oxysterols receptor LXR-beta (Homo sapiens) (P55055 whole entry, looked up, the tested form may be a part): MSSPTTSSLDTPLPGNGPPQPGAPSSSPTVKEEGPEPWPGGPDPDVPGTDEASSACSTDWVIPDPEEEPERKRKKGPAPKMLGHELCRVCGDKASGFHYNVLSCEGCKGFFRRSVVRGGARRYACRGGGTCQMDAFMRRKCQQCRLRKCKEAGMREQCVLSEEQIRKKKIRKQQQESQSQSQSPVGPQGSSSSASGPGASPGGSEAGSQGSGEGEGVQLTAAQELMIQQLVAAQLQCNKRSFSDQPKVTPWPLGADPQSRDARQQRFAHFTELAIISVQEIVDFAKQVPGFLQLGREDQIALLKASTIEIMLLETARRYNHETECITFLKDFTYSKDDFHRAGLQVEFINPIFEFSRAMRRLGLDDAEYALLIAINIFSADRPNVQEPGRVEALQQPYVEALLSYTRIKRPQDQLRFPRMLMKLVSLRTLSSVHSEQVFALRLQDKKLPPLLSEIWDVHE

[8] = test system: Nuclear hormone receptor DAF-12 (Haemonchus contortus); test: H. contortus DAF-12 receptor agonists, confirmation, cell-based, luminescence, HEK293, lit1-tk-luc, triplicate (AID 743032;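 active = mean activation across triplicate tests above the threshold derived from the earlier primary screen, cut at about 5.5% in these data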;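 also: 0% = DMSO only wells and 100% = 3 µM Δ7-dafachronic acid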); conditions: HEK293 hcDAF-12 lit1-tk-luc reporter, at 6.8 µM, hits give high values, % of Δ7-dafachronic acid response
[9] = test system: DAF-12 nuclear receptor (Heterodera glycines), GAL4-LBD fusion; test: H. glycines DAF-12 receptor agonists, confirmation, cell-based, luminescence, HEK293, GAL4-LBD fusion (AID 743050;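 active = mean activation over triplicate wells above the hit cutoff derived from the earlier primary screen, cut at about 11% in these data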;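 also: 0% = DMSO low control and 100% = 2 mM sodium butyrate high control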); conditions: HEK293 GAL4-hgDAF12 luciferase reporter, agonist mode; at 6.8 µM; hits give high values; percent of butyrate response
[10] = biological target: Oxysterols receptor LXR-beta (Homo sapiens) (UniProt P55055); test: LXR agonists, Gal4 luciferase reporter, confirmation, counter-screen for hgDAF-12 agonist project, cell-based, luminescence, HEK293, H. glycines campaign (AID 743051;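 active = mean activation of the triplicate above a set limit carried over from the primary screen, none filed active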); conditions: 24 h, at 6.8 µM, hits give high values
[11] = biological target: Glutathione S-transferase omega-1 (Homo sapiens) (UniProt P78417); test: GSTO1 inhibitor hit confirmation, counter-screen for RBBP9 inhibitor project, biochemical, fluorescence polarization, triplicate (AID 2176;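 active = inhibition above the primary screen's cutoff, its mean inhibition plus 3 SD, cut at about 35% in these data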;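 also: loss of polarization as inhibitors block binding of rhodamine sulfonate ester activity probe; 0% = GSTO1 with DMSO and 100% = wells lacking GSTO1 enzyme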); conditions: recombinant GSTO1, probe fluorescence polarization; at 5.96 µM; hits give high values
Chain of Glutathione S-transferase omega-1 (Homo sapiens) (P78417 whole entry, looked up): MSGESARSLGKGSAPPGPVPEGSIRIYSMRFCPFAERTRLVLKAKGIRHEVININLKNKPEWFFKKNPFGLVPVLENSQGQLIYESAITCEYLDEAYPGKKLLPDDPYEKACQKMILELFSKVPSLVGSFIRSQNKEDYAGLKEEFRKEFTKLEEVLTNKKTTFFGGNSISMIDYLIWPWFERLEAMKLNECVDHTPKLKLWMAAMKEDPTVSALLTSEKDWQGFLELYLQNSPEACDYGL

[12] = biological target: Protein-arginine deiminase type-4 (Homo sapiens) (UniProt Q9UM07); test: human PAD4 inhibitors, confirmation, biochemical, fluorescence polarization (AID 488796;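 active = mean inhibition across replicates above the hit cutoff set by the earlier primary screen, cut at about 15% in these data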;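 also: inhibitors block active-site labeling by the probe so polarization falls; 0% = PAD4 with probe and DMSO and 100% = probe without PAD4 enzyme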); conditions: recombinant PAD4, RCA probe fluorescence polarization; at 6.36 µM; hits give high values
[13] = biological target: Platelet-activating factor acetylhydrolase IB subunit alpha1 (Homo sapiens) (UniProt Q15102); test: PAFAH1B3 enzyme inhibitors, confirmation, biochemical, fluorescence polarization, human (AID 493032;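 active = average inhibition over triplicate runs above the hit cutoff set in the earlier primary screen, cut at about 25% in these data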;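 also: 0% = enzyme with DMSO and 100% = wells lacking PAFAH1B3 protein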); conditions: recombinant PAFAH1B3, FP-Rh activity-based probe, at 3.39 µM, hits give high values
Chain of Platelet-activating factor acetylhydrolase IB subunit alpha1 (Homo sapiens) (Q15102 whole entry, looked up): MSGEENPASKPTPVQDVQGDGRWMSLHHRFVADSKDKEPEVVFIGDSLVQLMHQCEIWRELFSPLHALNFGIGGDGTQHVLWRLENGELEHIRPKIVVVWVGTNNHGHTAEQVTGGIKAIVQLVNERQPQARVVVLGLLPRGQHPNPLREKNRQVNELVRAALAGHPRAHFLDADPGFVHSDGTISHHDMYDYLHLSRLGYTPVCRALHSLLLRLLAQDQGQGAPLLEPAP

[14] = biological target: (Lyso)-N-acylphosphatidylethanolamine lipase (Mus musculus) (UniProt Q8VD66); test: ABHD4 inhibitors, retest, confirmation, biochemical, fluorescence polarization, mouse (AID 720658;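 active = mean inhibition across replicates above the hit cutoff set in the primary screen, cut at about 30% in these data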;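 also: 0% = wild-type ABHD4 with DMSO and 100% = catalytically dead S159A mutant with DMSO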); conditions: purified mABHD4, FP-Rh probe fluorescence polarization; at 8.92 µM; hits give high values
Chain of (Lyso)-N-acylphosphatidylethanolamine lipase (Mus musculus) (Q8VD66 whole entry, looked up): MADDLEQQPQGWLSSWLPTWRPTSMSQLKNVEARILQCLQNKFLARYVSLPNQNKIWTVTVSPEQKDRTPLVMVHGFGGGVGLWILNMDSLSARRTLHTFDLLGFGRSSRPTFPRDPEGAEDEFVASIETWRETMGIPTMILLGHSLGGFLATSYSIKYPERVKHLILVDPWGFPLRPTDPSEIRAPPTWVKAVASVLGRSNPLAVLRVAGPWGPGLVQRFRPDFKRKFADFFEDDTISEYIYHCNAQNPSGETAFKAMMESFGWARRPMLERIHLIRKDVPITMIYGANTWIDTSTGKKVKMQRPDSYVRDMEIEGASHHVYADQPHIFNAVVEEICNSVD

[15] = test system: transactivating tegument protein VP16 (Human herpesvirus 1); test: VP16 transactivation reporter inhibitors, counter-screen for SRC2 inhibitor project, cell-based, luminescence, single concentration (AID 652007; in the data active = inhibition above about 36%); conditions: cell-based VP16 transactivation luciferase reporter, at 8.9 µM, hits give high values
[16] = biological target: Nuclear receptor coactivator 2 (Homo sapiens) (UniProt Q15596); test: SRC2 coactivator transcriptional activity inhibitors, confirmation, cell-based, luminescence, HEK293, triplicate (AID 652008;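 active = mean inhibition above 46.5%, the solvent-only control mean plus 3 SD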;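 also: 0% = DMSO-treated cells and 100% = Gossypol at 36 µM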); conditions: HEK293 GAL4-SRC2 luciferase reporter, at 8.9 µM, hits give high values
Chain of Nuclear receptor coactivator 2 (Homo sapiens) (Q15596 whole entry, looked up, the tested form may be a part): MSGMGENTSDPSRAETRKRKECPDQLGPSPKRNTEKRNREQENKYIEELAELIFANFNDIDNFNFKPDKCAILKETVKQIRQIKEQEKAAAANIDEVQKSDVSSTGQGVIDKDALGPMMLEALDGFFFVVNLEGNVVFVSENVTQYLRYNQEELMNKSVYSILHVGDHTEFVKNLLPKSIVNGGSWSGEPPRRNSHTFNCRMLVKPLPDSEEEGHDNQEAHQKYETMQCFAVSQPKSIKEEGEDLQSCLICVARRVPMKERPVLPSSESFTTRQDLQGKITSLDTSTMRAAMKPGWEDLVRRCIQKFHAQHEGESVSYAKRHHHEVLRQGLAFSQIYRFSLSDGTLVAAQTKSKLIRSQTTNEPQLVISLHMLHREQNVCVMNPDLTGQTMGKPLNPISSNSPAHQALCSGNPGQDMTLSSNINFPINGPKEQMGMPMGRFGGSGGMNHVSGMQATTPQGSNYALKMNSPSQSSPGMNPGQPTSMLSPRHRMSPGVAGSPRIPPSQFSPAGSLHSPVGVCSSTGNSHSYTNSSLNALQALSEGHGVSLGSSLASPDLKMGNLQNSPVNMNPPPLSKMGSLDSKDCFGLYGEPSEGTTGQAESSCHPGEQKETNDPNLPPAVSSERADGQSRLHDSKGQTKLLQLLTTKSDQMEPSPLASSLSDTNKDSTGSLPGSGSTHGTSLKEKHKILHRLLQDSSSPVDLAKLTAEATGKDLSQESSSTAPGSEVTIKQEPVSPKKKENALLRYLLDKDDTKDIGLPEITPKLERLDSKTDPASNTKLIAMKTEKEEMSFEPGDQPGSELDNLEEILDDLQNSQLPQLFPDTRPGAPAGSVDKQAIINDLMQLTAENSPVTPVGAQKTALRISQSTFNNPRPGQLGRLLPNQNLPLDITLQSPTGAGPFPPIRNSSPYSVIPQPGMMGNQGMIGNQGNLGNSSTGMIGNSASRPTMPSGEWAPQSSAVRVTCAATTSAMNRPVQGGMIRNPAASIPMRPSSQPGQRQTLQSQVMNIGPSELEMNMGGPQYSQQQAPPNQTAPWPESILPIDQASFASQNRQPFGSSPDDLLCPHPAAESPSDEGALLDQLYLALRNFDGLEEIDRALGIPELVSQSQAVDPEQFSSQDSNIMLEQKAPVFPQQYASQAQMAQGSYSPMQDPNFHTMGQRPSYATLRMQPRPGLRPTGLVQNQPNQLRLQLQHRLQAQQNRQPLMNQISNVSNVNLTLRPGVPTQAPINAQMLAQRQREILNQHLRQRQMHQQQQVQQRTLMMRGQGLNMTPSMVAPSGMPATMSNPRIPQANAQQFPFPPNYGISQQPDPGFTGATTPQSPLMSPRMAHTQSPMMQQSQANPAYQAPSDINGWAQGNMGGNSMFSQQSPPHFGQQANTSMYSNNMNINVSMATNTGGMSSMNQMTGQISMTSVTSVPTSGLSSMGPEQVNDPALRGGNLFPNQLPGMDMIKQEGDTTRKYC

Molecule `N#CC/C(N)=N/Nc1nc2ccccc2nc1Cc1ccccc1` has an inhibition [1] of -1.36%.

`Brc1ccc(-c2ccc(C3Nc4cccc5cccc(c45)N3)o2)cc1` showed an inhibition [1] of 24.1%.

For `COc1ccc(/C=N/Nc2nc3ccccc3o2)cc1O`, the inhibition [1] was 29.9% (active).

With `CCOc1cc(N(CC)CC)ccc1/C=C(/C#N)c1nc2ccccc2[nH]1` the inhibition [1] was 8.91%.

For `O=C(O)c1ccc(N/N=C/c2ccc(-c3ccc(Cl)cc3Cl)o2)cc1`, the inhibition [1] was 85.9% (active).

With `Cc1cc(C(=O)CC#N)c(C)n1-c1ccc(OC(F)F)cc1` the inhibition [1] was 45.9% (active).

With `COC(=O)c1ccc(Cn2nnc3c(=O)[nH]c(C4CCN(S(=O)(=O)c5ccc(F)cc5)CC4)nc32)cc1` the inhibition [1] was 38% (active).

`Cc1cc2c(N)cccc2nn1` showed an inhibition [1] of 7.9%.

Molecule `CCCCN(C)C1=CC2=CC(=C(C#N)C#N)CCC2CC1` (centres undefined) has an inhibition [1] of -13%.

For `COc1cc2nc(Nc3ccc(C)c(Cl)c3)nc(N)c2cc1OC`, the inhibition [1] was 49.4% (active).

With `Cn1c(=O)c(NCCO)c2c3c(cccc31)C(=O)c1ccccc1-2` the inhibition [1] was 134% (active).

With `COc1cc(/C=C/c2ccc3cccc(O)c3n2)ccc1O` the inhibition [1] was 53.6% (active).

`Cc1ccc(C(=O)COC(=O)c2cccc(NC(=O)c3ccc([N+](=O)[O-])cc3[N+](=O)[O-])c2)cc1` showed an inhibition [1] of -3.98%.

With `O=C(NNc1c2ccccc2nc2ccccc12)c1ccc(O)cc1O` the inhibition [1] was 65.2% (active).

With `CCOc1cc(/C=N/NC(=O)c2cccc([N+](=O)[O-])c2)ccc1OS(=O)(=O)c1ccccc1` the inhibition [1] was 19.9%.

`COc1ccc(Br)cc1CNc1ccc(O)cc1` showed an inhibition [1] of 9.35%.

In the case of `Cc1nc2ccccc2nc1N/N=C/c1ccc(O)cc1O`, the inhibition [1] is reported as 36.4% (active).

For `CCC(=O)Oc1ccc(C/C(=N\O)c2ccc(O)cc2O)o1`, the inhibition [1] was 43% (active).

`N#Cc1c(N)n(CCOC(=O)c2cccc([N+](=O)[O-])c2)c2nc3ccccc3nc12` gave an inhibition [1] of 19.5%.

`Cc1cc(C)c2c(N)c(C(=O)NN)sc2n1` gave an inhibition [1] of 10.5%.

For `CSc1nsc(/C=C/Nc2ccc(O)cc2C)c1C#N`, the inhibition [1] was -1.46%.

In the case of `COc1ccc(NC(C(=O)Nc2cccc(C(C)=O)c2)c2ccccc2)cc1` (centres undefined), the inhibition [1] is reported as 36% (active).

Work on `CCC1Sc2ccc(S(=O)(=O)CCC(=O)Nc3ccc(OC(F)(F)F)cc3)cc2NC1=O` (centres undefined) yielded an inhibition [1] of 17.3%.

With `Fc1cccc2sc(Nc3nnc(-c4ccccc4)o3)nc12` the inhibition [1] was 33% (active).

In the case of `Cn1nc(-c2ccc(Cl)cc2)nc2c(=O)n(C)c(=O)nc1-2`, the inhibition [1] is reported as 44.8% (active).

`O=C(CNc1ccc(F)cc1)N/N=C/c1c(O)ccc2ccccc12` gave an inhibition [1] of 16.3%.

Molecule `O=S(=O)(c1ccc(-c2csc(Nc3ccc(Br)cc3)n2)cc1)N1CCCC1` has an inhibition [1] of 16.5%.

With `N#C/C(=C/c1ccc(N2CCCCC2)o1)C(=O)NCCc1c[nH]c2ccccc12` the activation [2] was 33.6% (active), the activation [3] was 52.1% (active) and the inhibition [4] was 150% (active). It also gave an inhibition [5] of 5.73%.

For `Cc1ccc(Nc2nc(-c3ccc(O)cc3O)cs2)nc1`, the inhibition [6] was 50.7% (active).

With `O=C(Nc1ccc(OC(F)(F)F)cc1)c1ccc2c(c1)no[n+]2[O-]` the inhibition [6] was 69.4% (active).

For `COc1cc(/C=N/Nc2nc3ccccc3s2)ccc1O`, the activation [7] was 1.25%, the activation [8] was 12.4% (active) and the activation [9] was 18.2% (active). For the same molecule, the activation [10] was 0.97%.

Molecule `COCCN1C=C2C(=O)C(C)(OC(=O)C3CCCC3)C(=O)C=C2C=C1c1ccsc1` (centres undefined) has an inhibition [11] of 7.54% and an inhibition [12] of -1.24%.

With `CC(C)CC[n+]1ccn(C2=C([O-])c3ccccc3C(=O)/C2=N\S(=O)(=O)c2ccccc2)c1` the inhibition [11] was 68.2% (active).

Work on `O=C(OCC(=O)N1CCCC1=O)c1cc(S(=O)(=O)N2CCOCC2)ccc1Cl` yielded an inhibition [11] of 1.2%.

`O=C1Nc2c(Br)cc(Br)cc2C1(O)N1CCOCC1` (centres undefined) gave an inhibition [11] of 25.2% and an inhibition [13] of 8.59%.

With `O=C(O)c1cccc(NC(=S)N/N=C/c2c[nH]c3ccccc23)c1` the inhibition [11] was 54.5% (active).

`CCCc1nc2ccccc2c(=O)n1/N=C/c1ccc(O)c(O)c1` gave an inhibition [11] of 3.52%.

With `CC1C(=O)Nc2ccccc2N1C(=O)c1ccc(F)cc1F` (centres undefined) the inhibition [11] was 5.92%.

In the case of `Oc1ccc(CNc2ccccc2O)cc1`, the inhibition [11] is reported as 21.7%, the inhibition [6] is reported as 29% and the inhibition [14] is reported as 37.2% (active).

For `CC1=CC(C)(C)Nc2ccc(OC(=O)CN3C(=O)C4CCCCC4C3=O)cc21` (centres undefined), the inhibition [11] was 1.06%, the inhibition [4] was 29.8% (active) and the inhibition [5] was 75% (active). For the same molecule, the inhibition [15] was -22.9% and the inhibition [16] was 27.4%.
